Eleven compounds from PubChem BioAssay (Tox21) can be followed below.

Values joined by “and” are separate entries in the source; they are usually repeats but may differ in a detail not shown here. Equal values may be shown once. Records with an inconclusive call do not appear. Where a structure was tested more than once in an assay, its records may differ in their call. Active and inactive are the calls of the source. Unless noted, the call rests on the fitted dose curve; in most records, active means well fitted curve in the direction sought with a large enough effect in the repeat runs; inconclusive means weak or mixed curves; inactive means no such curve, though single readings can be large; an effect the other way counts as inactive or inconclusive.

Test [1] can be described thus: Human pregnane X receptor (PXR) small molecule agonists, qHTS cell viability counter screen (AID 1346977). Further: nearly all actives have a fitted effect of over 50% in size. The method, boiled down:
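PXR-Luc HepG2 cells (2,000/well, 5% charcoal-stripped FBS) preincubated 5 hr, then exposed to compounds 24 hr at 37 C. Viability read in the same wells by CellTiter-Fluor fluorescence, reagent added at 23 hr, 1 hr incubation.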
In general terms: Quantitative high-throughput screening tests each substance at several concentrations.

Test [2] is described as follows: Caspase-3/7 induction in HepG2 cells by small molecules, qHTS assay (AID 1346978). Further: nearly all actives have a fitted effect of over 15% in size. The method, boiled down: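 Wild-type HepG2 cells (2,000/well) were settled 5 h at 37 C, 5% CO2, then exposed to compounds in DMSO for 17 h. Caspase-3/7 activity was read by luminescence 30 min after adding Caspase-Glo 3/7 reagent at room temperature.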
The nature of test [3]: Caspase-3/7 induction in CHO-K1 cells by small molecules, qHTS cell viability counter screen (AID 1346979). Further: nearly all actives have a fitted effect of over 35% in size. A digest of the protocol: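 Wild-type CHO-K1 cells (1,500/well) treated with compound after 5 h plating; after 16 h at 37C, viability read as CellTiter-Fluor fluorescence following 1 h reagent incubation, in the same wells as the caspase read.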
Test [4] in a line: Caspase-3/7 induction in CHO-K1 cells by small molecules, qHTS assay (AID 1346980). Further: nearly all actives have a fitted effect of over 15% in size. The method, boiled down: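 Wild-type cells were seeded at 1,500 per well and settled 5 hr at 37 C, 5% CO2, then exposed to DMSO-dissolved compounds for 17 hr. Caspase-Glo 3/7 reagent was added, and luminescence was read after 30min at room temperature.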
Test [5] is described as follows: Caspase-3/7 induction in HepG2 cells by small molecules, qHTS cell viability counter screen (AID 1346981). Further: nearly all actives have a fitted effect of over 30% in size. The method, boiled down:
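The parent HepG2 line is plated at 2,000 cells per well and rested 5 hr before compound pinning from DMSO stocks. Following a 16-hr treatment at 37 C, a fluorogenic live-cell substrate (CellTiter-Fluor) reports viability after 1 hr.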

The target in test [6] is Acetylcholinesterase (Homo sapiens) (UniProt P22303). The test can be described thus: Acetylcholinesterase (AChE) small molecule antagonists: colormetric cell-based qHTS assay (AID 1347395; calls by dose curve; further: nearly all actives have a fitted effect of over 30% in size). A digest of the protocol:
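SH-SY5Y cells attached overnight, exposed to compound 30 min at 37 C, then given DTNB/acetylthiocholine; after 90 min at 37 C, colorimetric thiocholine read gives cellular AChE activity.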

For test [7] the target is unchanged. The test can be described thus: Acetylcholinesterase (AChE) small molecule antagonists: enzyme-based qHTS assay (AID 1347397; calls by dose curve; further: nearly all actives have a fitted effect of over 55% in size). The following applies: Potency: AChE enzyme activity inhibition. The method, boiled down: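 Compound or DMSO vehicle was pin-transferred onto recombinant human AChE (50 mU/mL as dispensed) and left 30 min at room temperature. Acetylthiocholine with DTNB then started the reaction, read colorimetrically 10 min later.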

Test [8] has the same target. Nature of the test: Acetylcholinesterase (AChE) small molecule antagonists: fluorescence cell-based qHTS assay (AID 1347398; calls by dose curve; further: nearly all actives have a fitted effect of over 50% in size). The settings on record: Potency: AChE activity. The method, boiled down: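 Using neuroblastoma SH-SY5Y cells as the enzyme source, test chemicals are preincubated 30 min at 37 C; AChE-driven acetylthiocholine cleavage is then quantified by thiocholine-dependent Thiolite Green fluorescence after 40 min at room temperature.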

Test [9] has the same target. Nature of the test: Acetylcholinesterase (AChE) small molecule antagonists: enzyme-based qHTS assay with human liver microsomes (AID 1347399; calls by dose curve; further: nearly all actives have a fitted effect of over 60% in size). The following applies: Potency: qHTS inhibition. A digest of the protocol: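 Recombinant human AChE (50 mU/mL in the enzyme mix) and human liver microsomes (0.25 mg/mL final) were preincubated with compound and NADPH (0.25 mg/mL final) for 30 min at 37 C. Acetylthiocholine/DTNB was then added; thiocholine was read colorimetrically after 10 min at room temperature.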

Test [10] addresses Cytochrome P450 2D6 (Homo sapiens) (UniProt P10635). The test can be described thus: Cytochrome P450 Family 2 Subfamily D Member 6 (CYP2D6) small molecule antagonists: luciferase reporter qHTS assay (AID 1671196). Further: nearly all actives have a fitted effect of over 50% in size. The method, boiled down:
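Quantitative HTS of Tox21 chemicals against CYP2D6 using a luminescent proluciferin substrate. After NADPH addition, 1 h room-temperature reaction; luminescence recorded 20 min post detection reagent.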

The target of test [11] is Cytochrome P450 2C19 (Homo sapiens) (UniProt P33261). The test can be described thus: Cytochrome P450 Family 2 Subfamily C Member 19 (CYP2C19) small molecule antagonists: luciferase reporter qHTS assay (AID 1671197). Further: nearly all actives have a fitted effect of over 65% in size. The method, boiled down: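 P450-Glo CYP2C19 system: enzyme-substrate mix with compound 10 min at room temperature, then NADPH regeneration solution, 1 h at 37C. Proluciferin-to-luciferin conversion detected by luminescence after 20 min with detection reagent; ketoconazole as positive control.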
Cytochrome P450 2C19 (Homo sapiens), sequence (P33261 whole entry, looked up): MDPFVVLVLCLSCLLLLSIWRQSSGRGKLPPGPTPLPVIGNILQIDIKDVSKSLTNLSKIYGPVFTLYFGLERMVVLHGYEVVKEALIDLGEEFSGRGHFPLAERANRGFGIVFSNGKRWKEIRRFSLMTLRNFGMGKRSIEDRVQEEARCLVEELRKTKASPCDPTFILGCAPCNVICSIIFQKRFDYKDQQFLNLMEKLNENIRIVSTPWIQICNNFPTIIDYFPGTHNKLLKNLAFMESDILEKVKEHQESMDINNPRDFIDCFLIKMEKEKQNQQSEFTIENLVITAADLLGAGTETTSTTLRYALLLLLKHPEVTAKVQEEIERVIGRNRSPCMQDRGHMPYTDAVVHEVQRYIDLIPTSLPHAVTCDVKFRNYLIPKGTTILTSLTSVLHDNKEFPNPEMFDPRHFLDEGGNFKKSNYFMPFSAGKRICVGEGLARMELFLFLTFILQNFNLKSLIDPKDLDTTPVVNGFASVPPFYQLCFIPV

In test [12] the target is Cytochrome P450 2C9 (Homo sapiens) (UniProt P11712). Nature of the test: Cytochrome P450 Family 2 Subfamily C Member 9 (CYP2C9) small molecule antagonists: luciferase reporter qHTS assay (AID 1671198). Further: nearly all actives have a fitted effect of over 50% in size. The method, boiled down:
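CYP2C9 activity was measured with a P450-Glo proluciferin substrate. Enzyme–substrate mix was held with compound for 10 min at room temperature, then NADPH regeneration solution was added for 1 h at 37C. Luciferin product was read as luminescence.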
In general terms: Reporter assays use an easily measured gene product as a stand-in for the process of interest.

Test [13] has as its target Cytochrome P450 1A2 (Homo sapiens) (UniProt P05177). Nature of the test: Cytochrome P450 Family 1 Subfamily A Member 2 (CYP1A2) small molecule antagonists: luciferase reporter qHTS assay (AID 1671199). Further: nearly all actives have a fitted effect of over 50% in size. A digest of the protocol:
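Quantitative high-throughput format using the P450-Glo CYP1A2 system. Reaction initiated by NADPH regeneration solution, 1 h at room temperature, then stopped with detection reagent; luminescence measured 20 min later.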

The target in test [14] is Voltage-gated inwardly rectifying potassium channel KCNH2 (Homo sapiens) (UniProt Q12809). Nature of the test: Human Ether-a-go-go-Related Gene (hERG) channel small molecule antagonists: fluorescence cell-based qHTS assay (AID 1671200). Further: nearly all actives have a fitted effect of over 50% in size. The method, boiled down:
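hERG-U2OS cells plated overnight at 37 C, loaded with FluxOR II dye 1 h at RT in dark; after 10 min, thallium stimulus added. Fluorescence (480/540 nm) read kinetically for 2 min at 1 s intervals.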
On the technique in general: The hERG channel carries a current that helps repolarise heart muscle cells.

Test [15] has as its target Cytochrome P450 3A4 (Homo sapiens) (UniProt P08684). Nature of the test: Cytochrome P450 Family 3 Subfamily A Member 4 (CYP3A4) small molecule antagonists: luciferase reporter qHTS assay (AID 1671201). Further: nearly all actives have a fitted effect of over 50% in size. A digest of the protocol:
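P450-Glo CYP3A4 luminescent assay: compounds preincubated 10 min at room temperature with enzyme and proluciferin substrate, NADPH regeneration added, 1 h room-temperature reaction, stopped with luciferin detection reagent; luminescence read after 20 min. Ketoconazole positive control.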

Test [16] has as its target Nuclear receptor subfamily 1 group I member 2 (Homo sapiens) (UniProt O75469). The test can be described thus: Human pregnane X receptor (PXR) small molecule agonists, qHTS assay (AID 1346982). Further: nearly all actives have a fitted effect of over 35% in size. The method, boiled down: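 After plating in 5% charcoal-stripped FBS and a 5 hr rest, PXR-Luc HepG2 cells received compounds in DMSO. Following 24 hr at 37 C, ONE-Glo was added and light output read.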
Potency means the concentration at half of the fitted maximal effect.

Cytochrome P450 3A4 (Homo sapiens), sequence (P08684 whole entry, looked up): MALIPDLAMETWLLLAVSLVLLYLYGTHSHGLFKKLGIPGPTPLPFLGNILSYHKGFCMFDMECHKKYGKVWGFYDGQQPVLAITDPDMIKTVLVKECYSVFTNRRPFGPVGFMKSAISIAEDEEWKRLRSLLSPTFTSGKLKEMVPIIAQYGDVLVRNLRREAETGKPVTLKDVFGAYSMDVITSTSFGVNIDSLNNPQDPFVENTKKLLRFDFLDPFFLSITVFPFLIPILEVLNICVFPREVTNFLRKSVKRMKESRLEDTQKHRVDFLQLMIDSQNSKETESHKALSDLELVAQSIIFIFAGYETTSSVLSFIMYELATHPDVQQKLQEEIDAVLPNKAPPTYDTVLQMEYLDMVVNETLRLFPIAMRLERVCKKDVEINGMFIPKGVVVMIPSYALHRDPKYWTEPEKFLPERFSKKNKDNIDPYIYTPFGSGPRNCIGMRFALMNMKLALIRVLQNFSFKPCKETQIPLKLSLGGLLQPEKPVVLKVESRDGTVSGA
Acetylcholinesterase (Homo sapiens), sequence (P22303 whole entry, looked up): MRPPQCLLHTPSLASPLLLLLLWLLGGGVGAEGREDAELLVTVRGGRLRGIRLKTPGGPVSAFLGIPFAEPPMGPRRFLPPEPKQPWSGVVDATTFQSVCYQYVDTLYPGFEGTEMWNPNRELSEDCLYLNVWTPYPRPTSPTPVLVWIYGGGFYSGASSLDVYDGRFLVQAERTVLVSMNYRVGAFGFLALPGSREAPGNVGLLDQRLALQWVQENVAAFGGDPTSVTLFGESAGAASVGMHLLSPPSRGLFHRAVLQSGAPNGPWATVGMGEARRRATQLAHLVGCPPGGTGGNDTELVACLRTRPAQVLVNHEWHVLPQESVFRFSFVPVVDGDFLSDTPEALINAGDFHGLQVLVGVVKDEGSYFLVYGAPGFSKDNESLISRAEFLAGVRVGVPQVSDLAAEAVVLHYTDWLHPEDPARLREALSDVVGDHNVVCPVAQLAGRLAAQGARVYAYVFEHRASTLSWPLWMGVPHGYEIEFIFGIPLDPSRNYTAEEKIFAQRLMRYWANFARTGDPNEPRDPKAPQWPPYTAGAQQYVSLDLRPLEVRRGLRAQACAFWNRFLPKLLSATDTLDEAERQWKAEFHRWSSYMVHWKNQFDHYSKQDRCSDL
Voltage-gated inwardly rectifying potassium channel KCNH2 (Homo sapiens), sequence (Q12809 whole entry, looked up): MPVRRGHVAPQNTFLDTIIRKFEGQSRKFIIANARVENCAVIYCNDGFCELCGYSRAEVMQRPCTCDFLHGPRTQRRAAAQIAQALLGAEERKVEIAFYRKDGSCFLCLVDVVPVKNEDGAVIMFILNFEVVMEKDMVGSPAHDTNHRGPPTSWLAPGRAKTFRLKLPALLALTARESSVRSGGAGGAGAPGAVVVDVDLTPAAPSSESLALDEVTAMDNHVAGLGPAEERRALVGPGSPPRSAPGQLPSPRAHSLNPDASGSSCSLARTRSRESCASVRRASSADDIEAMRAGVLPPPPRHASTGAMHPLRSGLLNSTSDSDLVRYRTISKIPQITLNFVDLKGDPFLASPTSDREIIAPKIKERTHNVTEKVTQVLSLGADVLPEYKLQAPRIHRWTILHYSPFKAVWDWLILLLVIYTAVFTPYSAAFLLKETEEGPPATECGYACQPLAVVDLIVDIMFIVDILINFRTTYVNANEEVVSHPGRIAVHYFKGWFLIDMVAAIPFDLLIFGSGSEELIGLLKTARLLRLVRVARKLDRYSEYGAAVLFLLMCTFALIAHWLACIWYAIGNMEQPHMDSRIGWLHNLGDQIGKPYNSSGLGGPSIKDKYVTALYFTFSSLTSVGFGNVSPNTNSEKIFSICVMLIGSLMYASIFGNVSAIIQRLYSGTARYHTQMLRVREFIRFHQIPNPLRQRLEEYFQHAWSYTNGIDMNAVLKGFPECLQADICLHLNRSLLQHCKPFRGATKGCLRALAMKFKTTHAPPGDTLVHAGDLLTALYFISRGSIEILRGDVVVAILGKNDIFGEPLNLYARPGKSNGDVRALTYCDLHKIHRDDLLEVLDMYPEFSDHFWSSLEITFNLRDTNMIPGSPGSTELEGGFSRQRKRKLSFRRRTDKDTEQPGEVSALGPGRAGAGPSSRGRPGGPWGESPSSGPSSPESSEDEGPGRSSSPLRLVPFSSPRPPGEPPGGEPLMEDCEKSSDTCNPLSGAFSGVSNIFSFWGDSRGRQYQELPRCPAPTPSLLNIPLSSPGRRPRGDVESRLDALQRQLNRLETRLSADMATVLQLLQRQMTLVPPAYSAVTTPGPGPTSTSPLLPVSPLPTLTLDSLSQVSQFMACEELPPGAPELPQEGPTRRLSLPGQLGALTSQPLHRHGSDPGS
Cytochrome P450 2D6 (Homo sapiens), sequence (P10635 whole entry, looked up): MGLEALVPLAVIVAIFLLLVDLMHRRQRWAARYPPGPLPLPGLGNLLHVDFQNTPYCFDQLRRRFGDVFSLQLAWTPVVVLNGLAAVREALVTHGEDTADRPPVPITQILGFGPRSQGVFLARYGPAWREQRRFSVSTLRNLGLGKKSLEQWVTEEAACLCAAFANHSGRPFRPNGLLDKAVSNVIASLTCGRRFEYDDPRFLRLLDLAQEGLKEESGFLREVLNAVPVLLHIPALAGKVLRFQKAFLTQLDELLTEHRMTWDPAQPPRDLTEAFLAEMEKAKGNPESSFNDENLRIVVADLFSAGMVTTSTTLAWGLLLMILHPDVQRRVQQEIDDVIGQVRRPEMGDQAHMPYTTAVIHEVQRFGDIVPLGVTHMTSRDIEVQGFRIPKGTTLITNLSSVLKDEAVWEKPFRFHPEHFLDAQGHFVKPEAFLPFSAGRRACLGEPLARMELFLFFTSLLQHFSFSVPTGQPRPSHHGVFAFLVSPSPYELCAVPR
Nuclear receptor subfamily 1 group I member 2 (Homo sapiens), sequence (O75469 whole entry, looked up): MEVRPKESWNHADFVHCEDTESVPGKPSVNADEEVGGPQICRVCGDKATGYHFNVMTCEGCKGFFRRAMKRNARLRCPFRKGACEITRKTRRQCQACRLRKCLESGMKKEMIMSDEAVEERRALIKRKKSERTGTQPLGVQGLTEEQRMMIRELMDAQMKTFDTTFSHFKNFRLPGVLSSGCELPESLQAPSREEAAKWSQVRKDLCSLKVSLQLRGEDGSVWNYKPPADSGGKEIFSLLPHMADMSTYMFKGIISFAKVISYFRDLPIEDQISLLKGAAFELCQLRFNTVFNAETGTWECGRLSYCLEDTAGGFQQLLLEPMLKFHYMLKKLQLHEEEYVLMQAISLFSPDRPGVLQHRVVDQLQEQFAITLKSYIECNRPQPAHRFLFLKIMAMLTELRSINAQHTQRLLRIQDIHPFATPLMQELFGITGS
Cytochrome P450 1A2 (Homo sapiens), sequence (P05177 whole entry, looked up): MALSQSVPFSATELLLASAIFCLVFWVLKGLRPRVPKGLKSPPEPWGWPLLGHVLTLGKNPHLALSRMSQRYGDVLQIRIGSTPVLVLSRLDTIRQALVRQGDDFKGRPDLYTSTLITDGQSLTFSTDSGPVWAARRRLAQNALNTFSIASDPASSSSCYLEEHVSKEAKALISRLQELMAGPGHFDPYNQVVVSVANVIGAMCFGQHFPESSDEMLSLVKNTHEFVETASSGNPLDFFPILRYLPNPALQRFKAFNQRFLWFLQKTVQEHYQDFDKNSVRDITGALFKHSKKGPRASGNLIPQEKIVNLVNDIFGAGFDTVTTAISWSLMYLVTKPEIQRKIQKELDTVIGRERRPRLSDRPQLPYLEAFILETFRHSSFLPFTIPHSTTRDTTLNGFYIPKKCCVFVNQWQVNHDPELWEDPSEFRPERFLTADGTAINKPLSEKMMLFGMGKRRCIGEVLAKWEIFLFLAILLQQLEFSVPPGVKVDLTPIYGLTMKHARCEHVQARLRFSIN
Cytochrome P450 2C9 (Homo sapiens), sequence (P11712 whole entry, looked up): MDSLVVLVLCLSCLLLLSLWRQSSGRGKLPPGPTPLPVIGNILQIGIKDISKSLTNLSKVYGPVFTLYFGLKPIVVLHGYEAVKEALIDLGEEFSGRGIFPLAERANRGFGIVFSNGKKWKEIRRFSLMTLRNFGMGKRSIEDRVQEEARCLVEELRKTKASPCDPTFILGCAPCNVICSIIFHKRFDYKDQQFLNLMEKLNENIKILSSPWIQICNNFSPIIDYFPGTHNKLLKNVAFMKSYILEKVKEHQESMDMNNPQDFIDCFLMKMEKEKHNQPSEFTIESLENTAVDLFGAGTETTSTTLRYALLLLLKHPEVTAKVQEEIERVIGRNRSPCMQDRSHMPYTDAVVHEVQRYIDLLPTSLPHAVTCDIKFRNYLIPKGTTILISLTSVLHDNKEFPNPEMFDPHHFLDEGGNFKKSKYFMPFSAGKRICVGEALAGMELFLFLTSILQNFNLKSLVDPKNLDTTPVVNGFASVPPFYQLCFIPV

As for `CCC[CH2][Sn]([Cl])([Cl])[CH2]CCC`, the Potency in test [1] is 501 nM (active) and 1.37 µM (active); in test [3], 220 nM (active) and 154 nM (active); in test [5], 4.38 µM (active) and 7.7 µM (active); in [10] it was 36 µM (active); in [11] it was 8.07 µM (active) and 22.4 µM (active); in test [12] it was 36 µM (active). The Potency in test [14] is 39.4 µM (active) and 17.4 µM (active). For the same compound, the Potency result in test [2], in test [4], in [6], in test [7], in test [8] and in test [9] was “inactive” in each case. Also, the Potency result in test [13] and in test [15] was “inactive” throughout.
As to `Cc1ccc([N+](=O)[O-])cc1`, the Potency result in [1], in [2], in [3], in test [4], in [5] and in test [16] was “inactive” in each case. The Potency entry in test [6], in [7], in test [8], in test [9], in [10] and in [11] was “inactive” throughout. Also, the Potency entry in [12], in test [13], in test [14] and in test [15] was “inactive” in each case.
As for `CN(C)P(=O)(N(C)C)N(C)C`, the Potency result in test [1], in test [2], in test [3], in test [4], in test [5] and in [16] was “inactive” throughout. The Potency entry in test [6], in [7], in [8], in [9], in test [10] and in [11] was “inactive” in each case. For the same compound, the Potency entry in [12], in test [13], in [14] and in test [15] was “inactive” in each case.
On to `Cc1cccc(N=Nc2ccc(N(C)C)cc2)c1`, for which the Potency entry in [1], in test [4], in test [6], in test [7], in test [8] and in test [9] was “inactive” each time. The Potency result in [10] and in [14] was “inactive” in each case. In addition, the Potency was 7.83 µM (active) and 2.43 µM (active) in [2]; 62.2 µM (active) and 43.3 µM (active) in [3]; 27.8 µM (active) and 8.63 µM (active) in test [5]; 221 nM (active) and 3.06 µM (active) in [16]; 10.2 µM (active) and 17.8 µM (active) in test [11]; 2.28 µM (active) and 3.56 µM (active) in [13].
For the compound `C=CC(=O)OCC(CC)(COC(=O)C=C)COC(=O)C=C`, the Potency is 31.6 µM (active) and 30.6 µM (active) in test [1]; 25 µM (active) and 24.3 µM (active) in test [2]; 4.99 µM (active) and 4.86 µM (active) in test [3]; 4.86 µM (active) in [4]; 35.3 µM (active) and 24.3 µM (active) in [5]; 65 µM (active) and 63.3 µM (active) in test [10]. The Potency in test [11] is 16.3 µM (active) and 15.9 µM (active); in test [12], 13 µM (active) and 28.3 µM (active); in test [13], 39.9 µM (active). Further, the Potency entry in [16], in test [6], in [7], in test [8], in [9] and in test [14] was “inactive” in each case.
On to `O=P(OCCCl)(OCCCl)OCCCl`, for which the Potency entry in test [1], in test [2], in [3], in test [4], in test [5] and in test [6] was “inactive” each time. Besides, the Potency entry in test [7], in [8], in test [9], in test [10], in test [14] and in test [15] was “inactive” throughout. For the same compound, the Potency result in [16] is “inactive and 19.3 µM (active)”; in [11], 70.4 µM (active); in test [13], 35.3 µM (active) and 35.6 µM (active).
Regarding `ClC(Cl)=C(Cl)C(Cl)=C(Cl)Cl`, the Potency entry in [1], in [2], in test [3], in test [4], in test [5] and in test [16] was “inactive” throughout. The Potency entry in [6], in [7], in [8], in [9], in [10] and in test [11] was “inactive” each time. Moreover, the Potency entry in test [12], in test [13] and in [14] was “inactive” each time.
On to `N#Cc1cccnc1`, for which the Potency entry in test [1], in test [2], in [3], in test [4], in [5] and in test [16] was “inactive” throughout. Also, the Potency result in [6], in [7], in test [8], in test [9], in test [10] and in test [13] was “inactive” throughout. For the same compound, the Potency entry in [14] and in test [15] was “inactive” throughout. Besides, the Potency in test [11] is 38.8 µM (active) and inactive.
For the compound `O=C1C(Cl)=C(Cl)C(=O)c2ccccc21`, the Potency is 39.8 µM (active) in test [1]; 4.34 µM (active) and 9.69 µM (active) in test [3]; 61.3 µM (active) in test [5]; 35.7 µM (active) and 25.2 µM (active) in test [7]; 11.3 µM (active) and 25.2 µM (active) in [8]; 79.9 µM (active) and 31.7 µM (active) in [9]. Further, the Potency was 17.9 µM (active) and 17.8 µM (active) in test [10]; 7.99 µM (active) and 5.64 µM (active) in [11]; 5.04 µM (active) and 4.48 µM (active) in test [12]; 17.9 µM (active) and 8.94 µM (active) in test [13]; 21.9 µM (active) in test [14]; 17.9 µM (active) and 17.8 µM (active) in test [15]. Also, the Potency entry in [2], in test [4], in test [16] and in [6] was “inactive” each time.
On to `CNC(=O)Oc1cccc2c1OC(C)(C)C2`, for which the Potency result in [1], in test [2], in [3], in test [4], in test [5] and in test [16] was “inactive” each time. Besides, the Potency result in test [10], in test [14] and in test [15] was “inactive” throughout. The Potency in test [6] is 726 nM (active) and 89.4 nM (active); in test [7], 726 nM (active) and 200 nM (active); in test [8] it was 289 nM (active) and 126 nM (active); in [9], 5.14 µM (active) and 1.59 µM (active); in test [11], 72.5 µM (active).
With `O=C1CCCO1`, the Potency entry in test [1], in test [2], in test [3], in test [4], in test [5] and in test [16] was “inactive” in each case. For the same compound, the Potency result in [6], in test [7], in test [8], in test [9], in [10] and in test [11] was “inactive” throughout. In addition, the Potency result in test [12], in test [14] and in test [15] was “inactive” in each case. In addition, the Potency in test [13] was 34.7 µM (active) and inactive.
